Among the data in PubChem BioAssay AID1347423 (Functional Genomics Laboratory (NCATS/FGL), 2020) are z-score values, retold here.

In all, about 52,000 sequences went through this assay and about 210 (0.4%) were called active.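 How the source made its calls: active means gene whose silencing raises cell survival under the drug, median off-target-corrected z-score across its silencing RNAs 2 or more; inactive means the rest.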 This excerpt belongs to a sample that is enriched for actives.

This assay can be described thus: Resistance to Poly (ADP-Ribose) Polymerase inhibitor: Gene Identification via Genome-wide siRNA Screen. Particulars: mouse BRCA2 R2336H ES cells, olaparib, CellTiter-Glo viability; stronger effect = higher value. The text has this:
The role of Poly (ADP-Ribose) Polymerase (PARP) proteins in DNA repair has been elegantly utilized for the synthetic lethality-based treatment of BRCA-deficient tumors by PARP inhibitors. PARP inhibitors are now being used for treatment of BRCA-deficient breast and ovarian cancers. […] While several mechanisms of drug resistance have been identified, majority of these tumors develop drug resistance due to unknown causes. To identified novel regulators of chemo-resistance in BRCA2-mutated cells, we performed a genome wide siRNA library screen. We have found ES cells expressing a hypomorphic allele of BRCA2 to be hypersensitive to PAPP inhibitors (such as olaparib). We used ES cells expressing a mutant allele of BRCA2 that has a single amino acid substitution at position 2336 (arginine to histidine, R2336H). The screen was conducted using an Ambion (Thermo) Silencer Mouse Genome siRNA collection. The library targets 17,575 mouse genes with 3 siRNAs per gene. TET2 (E130014J05Rik) was identified as a top candidate.
Transfections were performed in 384 well plates (Corning 3707). Plates were coated with 0.1% gelatin in H2O overnight at ambient temperature. Gelatin solution was aspirated (BioTek EL406) and siRNAs were printed using a Bravo VPrep liquid handler integrated within a BioCel automation platform (Agilent). Cell viability was measured using CellTiter Glo (Promega). For transfections, […] of serum free media containing Lipofectamine RNAiMax […] was added to wells containing siRNA (0.8pmol). Lipid and siRNA were allowed to complex for 45 min at ambient temperature before addition of 1000 cells in DMEM, 30% FBS to yield final transfection mixtures containing 20 nM siRNA in DMEM, 15% FBS. PARPi (olaparib, AZD2281) was added 48 h post-transfection (500 nM) and viability (CellTiter Glo, Promega) was assayed 72 h later on a PerkinElmer Envision 2104 Multilabel plate reader. Ambion Silencer Select Negative Control #2 was incorporated on all screening plates (16 wells) and the median negative control value on each plate was used for normalization. An siRNA targeting Trp53 was used as a positive control. This control yielded a median protective effect of ~1.9 fold versus negative control throughout the screen. The median absolute deviation (MAD) based z-score was calculated for each siRNA. Genes were then ranked by taking the median value for all siRNAs tested against a given gene. Scores were also adjusted for seed-based off-target effects to help deprioritize likely false positives.
For the sequence GGAGAGCUGGAACAAUAGCTT against Bcl2l2, the z-score is 2.66 (active).

Turning to CCUUAUUGGGUCAUAAGCATT against 2210403B10Rik, the z-score is 0.798 (inactive).

In the case of GGAGUACCUGGACAUUGUGTT against 1110032N12Rik, the z-score is 0.677 (inactive).

Regarding GCCAGUGAGGCUACUUUCATT against Myo18a, the z-score was -0.423 (inactive).

In the case of GGAAGAGAGGACCAUGAAGTT against Usp18, the z-score was 2.69 (active).

For the sequence GGAUGUUAUAAGAUUGCGUTT against Rnf170, the z-score was -0.646 (inactive).

On to GGAUAGUAACGGAAACUUGTT against Usp25, for which the z-score was 2.49 (inactive).

Consider GGACCAGGUAUUCAUGAUCTT against Sema3c, for which the z-score was 1.79 (inactive).

As to GCUUUUGAUAUUCCACGUUTT against Pole2, the z-score was -0.0546 (inactive).

With GGUCGACUUAAGAUAAUAATT against Itgb6, the z-score is 1.94 (active).

Take CCAUGACAUUUCCUAAGUUTT against B130022O04Rik: the z-score was -2.2 (inactive).

With CGAGUUCGGUAUGAGUGGATT against Clptm1, the z-score is -1.24 (inactive).

In the case of “GCUGGUGUCAUUAGACAGUTT against Npc1l1”, the z-score was -0.302 (inactive).

CCGUCUAUACAUCUUUCCATT against D630005B22Rik: the z-score was -1.51 (inactive).

Take CCUUGGGACUGACUGUAAGTT against A230072I16Rik: the z-score is 2.25 (inactive).

On to GCAAGAUUCAGAGUGCAGCTT against 4932441K18, for which the z-score was -0.922 (inactive).

Take GGACCUGUUUGAAGAAAAGTT against Gnai2: the z-score was -0.66 (inactive).

In the case of CCAUGUCCAAUGAGGACUUTT against Htr1b, the z-score is 1.74 (active).

As for GGUGCAGUUUAAGAGAGAATT against C630016B22Rik, the z-score is 0.153 (inactive).

GGAUUCGAUUCUUCCAAAATT against Peli2: the z-score was -1.02 (inactive).

For GGUUGCUUGGAAUUAAAAGTT against Klhl1, the z-score is 1.01 (active).

CGCCCAGUGCAAUUUUUUCTT against Gm592: the z-score is -0.745 (inactive).

As for GCCAUUCCGGCAGUAUUACTT against Pdcd7, the z-score is 0.524 (inactive).

In the case of GGAUACAUUAAUUGUUUGGTT against AW011752, the z-score is 0.68 (inactive).

GGAAACUUCUGCACUUGGGTT against 4930474M22Rik: the z-score is 1.02 (inactive).

As to GCUGAAAUACCACUCUCCGTT against Chl1, the z-score was -1.28 (active).

Consider GAAAUCAUCCUGCCCAAAGTT against Vax1, for which the z-score was 0.607 (inactive).

Turning to “GGCAUAACUGAUCAUACGCTT against Foxp3”, the z-score is 1.06 (inactive).

With GGCUGUAAUGAGGACUGAUTT against Deb1, the z-score is -1.92 (inactive).

On to GGGAUACUGGUGCUUAACUTT against Abhd1, for which the z-score was 0.661 (inactive).

On to “GGAUUCCCUAUCCCAUACCTT against Araf1”, for which the z-score is 4.36 (active).

For “CCUGUUUACAAGGAAUUGATT against Itgb1”, the z-score was 0.411 (inactive).

As to GGAUUCUGCCUGAUCAAUGTT against 1110008F13Rik, the z-score was -1.08 (inactive).

Turning to UCUCCUUCCUAACUUCAACTT against E030010A14, the z-score is 0.4 (inactive).

As for “GGGCACAACUUCAACAGCUTT against Cklfsf8”, the z-score was 1.53 (inactive).

On to GCAGAGGAUAUAAAACAAGTT against Pde2a, for which the z-score was 0.234 (active).

As to GGAAAUGCUUCUGAGCUAGTT against 5830417C01Rik, the z-score is 0.677 (inactive).

As to CCUGGAAAGACUCUCGGAGTT against Cln2, the z-score was -0.492 (inactive).

Regarding “GGACUUGGAAGUAAUUUUCTT against C230071H18Rik”, the z-score is 2.75 (inactive).

GGAAGACCGUACUAUGUUUTT against Gtl2: the z-score is -2.38 (inactive).

In the case of “CGGCCUGUUAUAAACCUGCTT against 4933409K07Rik”, the z-score was -0.131 (inactive).

On to GGUCCACGGUUACUAAAAATT against Klrd1, for which the z-score is 2.45 (active).

As to CAAUAACAGCGAAACAUCCTT against Scn4b, the z-score is 2.18 (inactive).

In the case of GGAUAUCAAAGACAAAGCATT against 3100002B05Rik, the z-score was 0.612 (inactive).

As for GGACAGAGCGUGCACUAGATT against Pqlc2, the z-score is 0.262 (inactive).

Turning to GCUCAGACCAUAGUUUCUATT against A930002I21Rik, the z-score was 1.53 (inactive).

Regarding CCUUUCAGGCCAAUUGGCATT against Ube2l6, the z-score was 0.111 (inactive).

Consider GGCCAAAUUCUUCAGCAGATT against Rpl27a, for which the z-score was -2.82 (inactive).

Regarding GGCGAAUUAUUGAAAACGUTT against Actr8, the z-score is 3.41 (active).

Take “CCUUAAUAAACUAUGCUGCTT against 2810439M11Rik”: the z-score is -1.83 (inactive).

Consider GGAUCACAGCGAUUAUUGATT against D630028G08Rik, for which the z-score is -0.512 (inactive).

For GGAAUUGUACAAAUGACCUTT against Adam29, the z-score is -0.0465 (active).

Turning to CGGACUCCUGACAUUAUAATT against Cd33, the z-score was 0.735 (inactive).

For the sequence “GGAGCUCAACAAGUUGCUUTT against Hist1h2aa”, the z-score is -0.0931 (inactive).

Regarding CCCUAAAACCAAAUGUACATT against E130014J05Rik, the z-score is 6.23 (active).

GGUGAUCUUCAAAUUGGAGTT against Zfp90: the z-score is -0.401 (inactive).

Regarding GGUUGAAUAUUGAAUGGAATT against 9130422G05Rik, the z-score is 0.44 (inactive).

Turning to GGAAGAAAGCCAUUUGCUUTT against 4632412I24Rik, the z-score is 0.766 (inactive).

On to CCACCAGACUCAUAUUAACTT against LOC433501, for which the z-score was -0.496 (inactive).

GCCAGAAUGGACUUGAGAATT against V1re6: the z-score was -0.0714 (inactive).

In the case of GCUUGUGAUCGACUCUGCATT against Centb5, the z-score is 0.0161 (inactive).

GGGAGAGGCACAAAGCAUATT against Ubxd3: the z-score was 1.27 (inactive).

GGCUAGCUAACUAUCUCUGTT against 9230105I15Rik: the z-score was 0.89 (inactive).

Regarding GGAAUUUGAUUCUCUGCCUTT against 6820429M01, the z-score is 0.0636 (inactive).

Regarding GGCUGUACAGUCAUGCAAGTT against Adamts5, the z-score is 2.62 (active).

Consider CUAGUAGGGUCAGAAUUUUTT against Olfr329, for which the z-score is 2.11 (inactive).

On to CCAACUUCAAAACUAUCGUTT against Trp53bp1, for which the z-score was 1.96 (active).

As to AUUCUGAACACUCCUCGGATT against C630041L24Rik, the z-score was -0.69 (inactive).
